Results on nine compounds are retold here after PubChem BioAssay (NCI).

About 83,000 compounds went through this panel and 20% of them were active in at least one assay; those are over-represented in the sample as a whole.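 Interpretation: 100, growth as untreated; towards 0, rising growth inhibition; 0, no net growth; 0 to -100, cell death. Compounds scoring below 10 were considered active.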 A number with no mark means an inactive call. Calls of active or inactive are those of the source.

Holding throughout (test): NCI-60 one-dose screen, 48 h (100 = growth as untreated, 0 = no growth, -100 = all killed)
What all share (conditions): 10 µM unless noted

Experiment [1] relates to DU-145 prostate.
Experiment [2] has as its system K-562 leukemia.
Experiment [3] deals with MALME-3M melanoma.
Experiment [4] deals with MDA-MB-231 breast.
The subject of experiment [5] is RXF 393 renal.
In experiment [6] the test system is SF-268 CNS.
The subject of experiment [7] is SF-295 CNS.
The subject of experiment [8] is SF-539 CNS.
Experiment [9] concerns UACC-257 melanoma.
Experiment [10] concerns M14 melanoma.
In experiment [11] the test system is HCT-15 colon.
Experiment [12] deals with HT29 colon.
Experiment [13] deals with SNB-75 CNS.
In experiment [14] the test system is SNB-19 CNS.
Experiment [15] deals with PC-3 prostate.
Experiment [16] relates to UACC-62 melanoma.
For experiment [17], the system named is LOX IMVI melanoma.
For experiment [18], the system named is SK-MEL-28 melanoma.
In experiment [19] the test system is U251 CNS.
The test system of experiment [20] is SK-MEL-5 melanoma.

For the compound `O=C(CSc1nnc(-c2ccccc2)o1)Nc1ccc(C(=O)/C=C/c2ccccc2)cc1`, the growth in experiment [1] was 62.7%; in experiment [2], 8.02% (active); in [3], 69.8%; in [4], 83.9%; in [5], 93.1%; in experiment [6], 65.8%. For the same compound, the growth in experiment [7] is 77.3%; in experiment [8] it was 84.7%; in experiment [9], 113%; in [10] it was 66.4%; in experiment [11], 25.8%; in experiment [12] it was 32.4%. For the same compound, the growth was 33.5% in experiment [13]; 64.9% in experiment [14]; 77% in [15]; 82.3% in experiment [16]; 24.4% in experiment [17]; 97% in experiment [18].

`CC(=O)Cc1cccnc1`: the growth in experiment [1] is 110%; in experiment [2] it was 86.7%; in [3] it was 103%; in experiment [4], 99.9%; in experiment [5], 103%; in [6], 104%. For the same compound, the growth in [7] is 99.2%; in [8] it was 102%; in experiment [9], 96.8%; in experiment [10] it was 101%; in experiment [11], 107%; in experiment [13], 104%. In addition, the growth in experiment [14] is 98.8%; in [19], 98.6%; in [15] it was 94.3%; in experiment [20] it was 101%; in experiment [16], 95.6%; in [17] it was 99.9%. Moreover, the growth in experiment [18] is 113%.

In the case of `COc1ccc2c(c1)/C(=C/c1c(-c3cc(OC)c(OC)c(OC)c3Br)nc3sccn13)C(=O)N2`, the growth in experiment [1] was 114%; in [2], 76%; in experiment [3], 62.1%; in experiment [4] it was 81.4%; in experiment [5], 118%; in [6], 116%. Also, the growth in experiment [7] is 105%; in experiment [8], 95.3%; in [9], 110%; in experiment [10], 115%; in experiment [11], 109%; in experiment [13], 109%. The growth in experiment [14] is 106%; in experiment [19], 93.4%; in [15], 82.6%; in experiment [20] it was 83.1%; in experiment [16] it was 69.2%; in [17] it was 64.7%. Moreover, the growth in [18] is 123%.

In the case of `CN1CCN(Cn2nc(-c3cc(F)c(Cl)cc3Cl)n(/N=C/c3ccc(N(C)C)cc3)c2=S)CC1`, the growth in [1] is 87.3%; in experiment [2], 22.4%; in [3], 63.4%; in [4] it was 102%; in experiment [5], 82.7%; in [6], 102%. Moreover, the growth was 48.4% in experiment [7]; 78.1% in [8]; 93.8% in [9]; 37.3% in experiment [10]; 100% in [11]; 99.5% in experiment [12]. In addition, the growth was 78.7% in experiment [13]; 71.5% in experiment [14]; 76.2% in experiment [15]; 79.4% in experiment [16]; 79.9% in [17]; 82.1% in [18].

`CN1CCN(Cn2nc(-c3cc(Cl)cc(Cl)c3Cl)n(/N=C/c3ccc(Cl)cc3)c2=S)CC1`: the growth in experiment [1] was 102%; in experiment [2] it was 73.9%; in [3], 101%; in experiment [4], 83.8%; in experiment [5], 89.6%; in [6], 117%. Moreover, the growth is 102% in experiment [7]; 108% in experiment [8]; 93.6% in experiment [9]; 96% in experiment [10]; 93.5% in experiment [11]; 117% in experiment [12]. The growth is 107% in experiment [13]; 96.6% in experiment [14]; 82.4% in [15]; 90% in [16]; 90.4% in experiment [17]; 111% in experiment [18].

Turning to `O=c1c2ccccc2sc2c(N3CCCC3)nc3ccccc3c12`, the growth was 99% in experiment [1]; 86.5% in experiment [2]; 136% in [3]; 90.5% in [4]; 103% in experiment [5]; 98.9% in [6]. The growth is 115% in experiment [7]; 102% in experiment [8]; 106% in experiment [9]; 114% in experiment [10]; 94% in experiment [11]; 86.6% in [13]. Moreover, the growth in experiment [14] was 95.9%; in experiment [15], 83.4%; in [20], 92.6%; in experiment [16] it was 79%; in [17] it was 85.9%; in experiment [18], 120%.

Turning to `O=C(Nc1ccc(-n2cc(-c3ccncc3)c(-c3ccc(O)c(Cl)c3)n2)cc1)c1ccc(Cl)c(C(F)(F)F)c1`, the growth in experiment [1] was 35.3%; in experiment [2], 5.88% (active); in experiment [3] it was 25%; in experiment [4], -29.1% (active); in [5], -81.6% (active); in experiment [6], 38%. Further, the growth in experiment [7] was -2.61% (active); in [8] it was 2.46% (active); in experiment [9], 60.9%; in [10] it was -16.2% (active); in experiment [11], 7.89% (active); in experiment [13], 59.7%. Moreover, the growth in [14] is 40.2%; in [19], 15.7%; in experiment [15] it was 14.4%; in experiment [20] it was -46.7% (active); in [16], 71.2%; in experiment [17], -47.6% (active). Further, the growth in experiment [18] is 44.3%.

On to `O=C(Nc1ccc(-n2cc(-c3ccncc3)c(-c3ccc(O)c(Cl)c3)n2)cc1)c1ccc(Cl)c(Cl)c1`, for which the growth in experiment [1] is 46.1%; in experiment [2] it was 11.7%; in [3], 46.8%; in experiment [4], -33.8% (active); in experiment [5], -83.2% (active); in experiment [6], 54.5%. The growth in [7] is -16.3% (active); in [8] it was 10.6%; in [9], 69.5%; in experiment [10], -35.7% (active); in [11], 18.2%; in [13], 70%. In addition, the growth in experiment [14] was 59.6%; in experiment [19], 26.8%; in experiment [15], 20.2%; in experiment [20], -20.3% (active); in [16], 59.1%; in experiment [17] it was -29.1% (active). Moreover, the growth in experiment [18] is 59.7%.

Regarding `Nc1ccc(S(=O)(=O)Nc2cc(I)cc(I)c2)cc1`, the growth in experiment [1] is 124%; in [2] it was 78.5%; in [3], 118%; in experiment [4], 102%; in [5], 97.2%; in experiment [6] it was 108%. The growth in experiment [7] was 113%; in experiment [8], 111%; in experiment [9] it was 99.7%; in experiment [10] it was 110%; in [11], 112%; in experiment [13] it was 97.6%. Moreover, the growth is 116% in [14]; 106% in experiment [19]; 97.2% in [15]; 105% in experiment [20]; 107% in experiment [16]; 104% in experiment [17]. In addition, in experiment [18], the growth is 105%.
